For 52 molecules, INHIBITION results are on record in ChEMBL document CHEMBL4513216, “Probing the Open Global Health Chemical Diversity Library for Multistage-Active Starting Points for Next-Generation Antimalarials” (ACS Infect Dis, 2020).

The structures appear in SMILES notation. In all, about 69,000 compounds went through this assay and about 8,600 (12%) showed an effect of 50% or more. The full list was thinned out, with strong results kept by preference.

This assay relates to Plasmodium berghei. As to the kind of experiment: Screen against P. berghei liver stage (PbLuc), transformed with Luciferase, at 10uM. The class given is functional, HepG2. Conditions: tested at 10 uM.
Turning to `CCc1ccc(NS(=O)(=O)c2cc3c(c(C(=O)O)c2)OCCO3)cc1`, the INHIBITION is reported as 9.14%.

Regarding `CN(C)C[C@@H]1C[C@@H]2CN(Cc3nccn3C)CC[C@@H]2N1CC1CC1`, the INHIBITION is recorded as 51.2%.

Turning to `O=C(c1cnccn1)N1CCOC2(CCN(Cc3ccsc3)CC2)C1`, the INHIBITION is 13.7%.

Regarding `CC(=O)N1CCN(Cc2ccc(OCc3nccn3C)cc2)CC1`, the INHIBITION is given as 1.78%.

As for `CSCCC1c2nc[nH]c2CCN1Cc1cc(Cl)ccc1O` (configuration not stated), the INHIBITION is on record as 70.6%.

For the molecule `Fc1ccc(-c2cnc(CN3CCn4c(nnc4C4CC4)C3)o2)cc1`, the INHIBITION was determined as 21.8%.

In the case of `CCOC1COC2(CCN(Cc3cccc(F)c3)CC2)C1` (configuration not stated), the INHIBITION is 31.6%.

`Cc1cnc(N2C[C@@H]3CCN(CC(=O)N(C)C)C(=O)[C@H]3C2)nc1`: the INHIBITION was -61.9%.

On to `CCc1nn(C)c(Cl)c1CN1CCCC2(C1)CN(C)C(=O)O2` (configuration not stated), for which the INHIBITION is given as 14.9%.

For `Cc1cccnc1CN1CC[C@H](Oc2cccc(F)c2)[C@@](C)(O)C1`, the INHIBITION is 75.3%.

`Cc1cc(C)n(CCN(C)Cc2c[nH]nc2-c2ccc3c(c2)OCO3)n1`: the INHIBITION is 26.7%.

Consider `Cc1nc(CN2C[C@@H]3CN(C(=O)C4CC4)C[C@@H]3C2=O)cs1`, for which the INHIBITION is reported as 42.6%.

As for `Cc1ccnc(NCc2cccc(OCCN3CCOCC3)c2)n1`, the INHIBITION was -21.1%.

As for `c1ccc(CN2CCCC3(CCN(Cc4cccs4)C3)C2)nc1` (configuration not stated), the INHIBITION is given as 21.1%.

As for `O=C1CC2(CCCCN2CC2CC2)CN1c1ccccc1` (configuration not stated), the INHIBITION worked out at -31.4%.

Consider `CC(NC(=O)CCc1ccsc1)c1ccc2c(c1)NC(=O)CO2` (configuration not stated), for which the INHIBITION is recorded as 1.223%.

As for `N#Cc1cccc(N2CCCC3(CCC(=O)N(C4CCCC4)C3)C2)n1` (configuration not stated), the INHIBITION stood at 18.9%.

Regarding `CC(=O)N1CC(C(=O)NC(C)c2cnn(C)c2C)C1` (configuration not stated), the INHIBITION is listed as 8.57%.

As to `CC(C)CC(=O)N1CCN(Cc2csc(-c3ncccn3)n2)CC1`, the INHIBITION is 10.6%.

For `Cc1ccoc1C(=O)N1CCc2ncnc(-c3cnn(C)c3)c2CC1`, the INHIBITION is on record as -49.8%.

With `CCn1c(C)nnc1CN(C)C1CCN(Cc2cnc(C)cn2)C1` (configuration not stated), the INHIBITION stood at -7.48%.

With `Cc1cnn(CCNc2nc(C)cc(N(C)C)n2)c1`, the INHIBITION was 21.5%.

Regarding `c1ccc2c(NC3CCc4ncnn4C3)ncnc2c1` (configuration not stated), the INHIBITION was 63.8%.

Turning to `CCS(=O)(=O)N1C[C@@H](c2nnc(C)o2)C[C@H]2OCC[C@H]21`, the INHIBITION is 18.7%.

On to `CCn1ccnc1CN1CCN(Cc2cccnc2)CC1C` (configuration not stated), for which the INHIBITION was determined as 33.5%.

On to `CCN(Cc1noc(CC(C)C)n1)Cc1ncccc1C(=O)O`, for which the INHIBITION turned out to be 35.9%.

For `COc1cnc(C2(O)CCN(C(=O)c3ccncc3)CC2)c(OC)n1`, the INHIBITION turned out to be 37.5%.

As for `c1ccc(-n2cncn2)c(CNCCn2cccn2)c1`, the INHIBITION is recorded as -14.2%.

On to `OC1CCN(c2ccnc(NCCN3CCc4ccccc4C3)n2)C1` (configuration not stated), for which the INHIBITION is recorded as 8.38%.

`CC(C)CN(CC(O)c1ccccc1)C(=O)NC(C)C` (configuration not stated): the INHIBITION is 40.9%.

Turning to `O=C1CC2(CCN(Cc3ccoc3)C2)CN1c1ccc2c(c1)OCO2` (configuration not stated), the INHIBITION was determined as 60.3%.

As for `Cc1nnc(-c2cccc(N3CCC(NC(C)CC(C)C)CC3)c2)s1` (configuration not stated), the INHIBITION is on record as 62.4%.

In the case of `NC(=O)C1CCN(Cc2csc(-c3ncccn3)n2)CC1`, the INHIBITION stood at 55.05%.

As for `COc1ccc2c(c1)C(=O)CC1(CCN(Cc3ccc(F)cc3)CC1)O2`, the INHIBITION was found to be -0.371%.

In the case of `CC(CN1CCOC1=O)NC(=O)c1cccc(Cl)c1Cl` (configuration not stated), the INHIBITION is given as -28.9%.

Regarding `O=S1(=O)c2ccccc2C(O)CN1CCO` (configuration not stated), the INHIBITION was -5.77%.

Consider `Fc1cccc(CN2CCC(c3noc(-c4ccncc4)n3)CC2)c1F`, for which the INHIBITION came out at 28.5%.

On to `CCc1nc(C)c(C(=O)NCCNc2ncccc2C#N)s1`, for which the INHIBITION stood at 2.3%.

In the case of `CC(=O)N1CC(=O)N(c2ccccc2)CC12CCN(Cc1ccoc1)C2` (configuration not stated), the INHIBITION is reported as 38.3%.

As for `CC(=O)NC[C@H]1COCc2nc3c(C)cccc3n21`, the INHIBITION is listed as 46.4%.

Consider `CC1CCN(C(=O)[C@H]2CC[C@@H]3[C@@H](CCN3Cc3nccs3)O2)CC1`, for which the INHIBITION is given as 39.5%.

Turning to `CCS(=O)(=O)N1CCC2(CCCN(c3ncc(F)cn3)C2)C1` (configuration not stated), the INHIBITION was 55.5%.

As for `CCc1cc(N(C)Cc2ccnc(C)c2)n2nc(C)c(C)c2n1`, the INHIBITION was found to be 73.5%.

For `Cc1c(S(=O)(=O)NC2CC2)cc2c(C)cc(=O)n3c2c1CCC3`, the INHIBITION was found to be -17.1%.

Consider `Cc1n[nH]c(C)c1Sc1ccccc1NC(=O)N1CCN(C)CC1`, for which the INHIBITION is given as 61.2%.

For `Cc1ncsc1C(=O)Nc1ccccn1`, the INHIBITION was 25.2%.

As for `Cc1ccc(C(=O)NCCC2CN(C3CCCC3)CCO2)c(C)c1` (configuration not stated), the INHIBITION stood at 66.8%.

Turning to `CNS(=O)(=O)Cc1cccc(CNc2ccc(C#N)cn2)c1`, the INHIBITION is -55%.

`CCc1nc(CN(C)CC(c2cccs2)N2CCOCC2)no1` (configuration not stated): the INHIBITION is 36.4%.

With `Cc1csc(CCCNc2ccc(S(N)(=O)=O)cc2C#N)n1`, the INHIBITION is given as 66.5%.

Consider `CCCN1CCC(N2CCC(Cn3cc(CC(C)O)nn3)CC2)CC1` (configuration not stated), for which the INHIBITION was 25.3%.

Turning to `CC(C)(C)c1nc(CC(=O)N2CCCC(n3cncn3)C2)cs1` (configuration not stated), the INHIBITION was 47.65%.
